Results reported in PubChem BioAssay.
Activity calls are given as the source filed them.

Experiments:
[1] = binders of probe aFSTL3 on microarray, primary screen, stem cell growth factor project, biochemical, small-molecule microarray, fluorescence 635/667 (AID 1064); settings: higher = more signal;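 also: measures binding of the biotinylated anti-FSTL3 antibody to printed compounds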
[2] = binders from COS7 lysate, DM2A8 probe, primary screen, torsin A project, cell lysate, small-molecule microarray, fluorescence 635/667 (AID 1065); settings: higher = more signal, COS7 lysate expressing mutant human TOR1A
[3] = binders of probe aFGF2 on microarray, primary screen, stem cell growth factor project, biochemical, small-molecule microarray, fluorescence 635/667 (AID 1067); settings: higher = more signal;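 also: measures binding of biotinylated aFGF2 protein to printed compounds on slides; z-score merges feature fluorescence and signal-to-noise across triplicate slides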
[4] = binders of probe aFGF10 on microarray, primary screen, stem cell growth factor project, biochemical, small-molecule microarray, fluorescence 635/667 (AID 1071); settings: higher = more signal;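 also: score merges 667 nm spot intensity and signal to noise from triplicate slides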
[5] = molecular target: Neurogenic locus notch homolog protein 2 (Homo sapiens) (UniProt Q04721); assay: Notch2 binders on small-molecule microarrays, primary screen, biochemical, small-molecule microarray, 635 nm fluorescence, stem cell growth factors (AID 1073); settings: Notch2 binding, higher = more signal
[6] = molecular target: Pro-neuregulin-1, membrane-bound isoform (Homo sapiens) (UniProt Q02297); assay: NRG1 binders on small-molecule microarrays, primary screen, psychiatric disease protein project, biochemical, small-molecule microarray, fluorescence 635/667 (AID 1075); settings: NRG1 binding, 635 nm fluorescence, higher = more signal;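 also: score combines 667 nm spot fluorescence with signal to noise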
[7] = test system: Neuregulin-1 EGF-like domain; assay: binders of neuregulin-1 EGF-like domain, primary screen, biochemical, small-molecule microarray, 635 nm fluorescence (AID 1081); settings: small-molecule microarray binding, higher = more signal;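 also: binding of the protein to compounds printed on small-molecule microarray slides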
[8] = FRG1 promoter luciferase signal modulators, primary screen, FRG1 inhibition for FSHD, cell-based, C2C12 myotubes, firefly/Renilla luciferase, luminescence (AID 1084); settings: higher = more signal, called active from +8 up or from −8 down
[9] = binders of probe aFST on microarray, primary screen, stem cell growth factor project, biochemical, small-molecule microarray, fluorescence 635/667 (AID 1086); settings: higher = more signal;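 also: score merges 667 nm fluorescence with signal-to-noise of each printed compound spot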
[10] = binders of probe aHhip on microarray, primary screen, stem cell growth factor project, biochemical, small-molecule microarray, fluorescence 635/667 (AID 1087); settings: higher = more signal;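 also: score merges spot fluorescence at 667nm with spot signal to noise ratio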

Neurogenic locus notch homolog protein 2 (Homo sapiens), sequence (Q04721 whole entry, looked up, canonical isoform): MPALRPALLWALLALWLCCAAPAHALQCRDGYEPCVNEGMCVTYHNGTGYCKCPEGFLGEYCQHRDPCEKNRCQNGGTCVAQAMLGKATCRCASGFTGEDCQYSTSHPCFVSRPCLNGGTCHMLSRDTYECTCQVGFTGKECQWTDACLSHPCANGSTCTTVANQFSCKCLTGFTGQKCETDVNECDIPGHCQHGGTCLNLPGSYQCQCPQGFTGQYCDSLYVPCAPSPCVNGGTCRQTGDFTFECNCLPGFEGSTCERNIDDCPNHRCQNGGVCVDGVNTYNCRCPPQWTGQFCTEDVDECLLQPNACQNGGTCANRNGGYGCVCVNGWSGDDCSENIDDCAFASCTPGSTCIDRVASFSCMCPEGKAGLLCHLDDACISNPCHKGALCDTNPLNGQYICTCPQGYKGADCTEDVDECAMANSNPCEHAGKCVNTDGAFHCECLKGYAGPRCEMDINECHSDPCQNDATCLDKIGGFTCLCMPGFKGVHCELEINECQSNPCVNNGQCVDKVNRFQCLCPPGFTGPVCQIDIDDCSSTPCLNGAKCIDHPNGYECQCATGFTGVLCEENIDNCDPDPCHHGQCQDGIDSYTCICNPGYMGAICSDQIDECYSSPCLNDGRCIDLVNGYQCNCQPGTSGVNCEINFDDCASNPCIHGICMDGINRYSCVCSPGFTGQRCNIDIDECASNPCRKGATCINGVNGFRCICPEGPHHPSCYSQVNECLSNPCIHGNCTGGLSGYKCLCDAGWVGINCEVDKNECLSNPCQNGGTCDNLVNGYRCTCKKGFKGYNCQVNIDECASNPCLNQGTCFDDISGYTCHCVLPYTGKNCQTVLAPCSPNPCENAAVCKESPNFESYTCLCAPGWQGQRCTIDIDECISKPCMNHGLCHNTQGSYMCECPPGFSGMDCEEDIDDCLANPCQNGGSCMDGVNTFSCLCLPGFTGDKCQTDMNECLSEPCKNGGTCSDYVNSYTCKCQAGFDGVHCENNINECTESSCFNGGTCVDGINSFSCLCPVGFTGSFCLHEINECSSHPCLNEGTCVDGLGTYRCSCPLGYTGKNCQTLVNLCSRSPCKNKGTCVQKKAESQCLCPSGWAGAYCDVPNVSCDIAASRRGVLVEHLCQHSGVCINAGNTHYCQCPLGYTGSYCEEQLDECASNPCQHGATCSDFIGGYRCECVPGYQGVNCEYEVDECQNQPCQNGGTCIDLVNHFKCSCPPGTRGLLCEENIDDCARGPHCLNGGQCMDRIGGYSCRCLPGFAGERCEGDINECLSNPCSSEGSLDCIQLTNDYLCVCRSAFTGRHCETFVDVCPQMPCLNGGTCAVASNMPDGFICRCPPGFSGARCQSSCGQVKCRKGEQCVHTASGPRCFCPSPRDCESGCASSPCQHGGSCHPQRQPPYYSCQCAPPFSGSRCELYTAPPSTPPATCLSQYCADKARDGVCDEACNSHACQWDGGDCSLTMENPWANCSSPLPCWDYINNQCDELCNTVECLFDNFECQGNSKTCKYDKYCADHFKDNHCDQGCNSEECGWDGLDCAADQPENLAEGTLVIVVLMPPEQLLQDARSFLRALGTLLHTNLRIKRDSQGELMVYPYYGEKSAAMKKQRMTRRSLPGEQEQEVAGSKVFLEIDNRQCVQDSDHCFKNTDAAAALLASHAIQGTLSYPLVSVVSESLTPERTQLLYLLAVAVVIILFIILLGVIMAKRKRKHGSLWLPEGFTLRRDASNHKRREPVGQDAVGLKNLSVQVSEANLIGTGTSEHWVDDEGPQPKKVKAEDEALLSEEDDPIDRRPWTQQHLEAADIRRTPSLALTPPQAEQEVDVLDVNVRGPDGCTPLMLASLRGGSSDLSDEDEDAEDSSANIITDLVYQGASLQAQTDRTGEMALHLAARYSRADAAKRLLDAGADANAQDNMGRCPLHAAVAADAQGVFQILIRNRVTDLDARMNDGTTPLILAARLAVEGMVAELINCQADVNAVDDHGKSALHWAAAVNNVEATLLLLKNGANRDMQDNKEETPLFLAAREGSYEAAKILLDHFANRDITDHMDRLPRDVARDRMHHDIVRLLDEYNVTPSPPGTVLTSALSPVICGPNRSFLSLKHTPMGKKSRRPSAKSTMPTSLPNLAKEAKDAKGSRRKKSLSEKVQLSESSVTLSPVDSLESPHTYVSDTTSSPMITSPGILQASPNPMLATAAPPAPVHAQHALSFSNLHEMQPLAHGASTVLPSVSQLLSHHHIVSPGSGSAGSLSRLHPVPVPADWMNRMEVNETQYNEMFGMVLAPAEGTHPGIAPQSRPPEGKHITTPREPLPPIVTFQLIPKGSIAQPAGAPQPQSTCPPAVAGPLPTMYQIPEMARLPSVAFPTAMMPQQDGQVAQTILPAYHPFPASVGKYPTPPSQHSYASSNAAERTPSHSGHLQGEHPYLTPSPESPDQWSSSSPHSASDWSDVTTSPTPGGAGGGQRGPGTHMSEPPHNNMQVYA
Pro-neuregulin-1, membrane-bound isoform (Homo sapiens), sequence (Q02297 whole entry, looked up, the tested form may be a part, canonical isoform): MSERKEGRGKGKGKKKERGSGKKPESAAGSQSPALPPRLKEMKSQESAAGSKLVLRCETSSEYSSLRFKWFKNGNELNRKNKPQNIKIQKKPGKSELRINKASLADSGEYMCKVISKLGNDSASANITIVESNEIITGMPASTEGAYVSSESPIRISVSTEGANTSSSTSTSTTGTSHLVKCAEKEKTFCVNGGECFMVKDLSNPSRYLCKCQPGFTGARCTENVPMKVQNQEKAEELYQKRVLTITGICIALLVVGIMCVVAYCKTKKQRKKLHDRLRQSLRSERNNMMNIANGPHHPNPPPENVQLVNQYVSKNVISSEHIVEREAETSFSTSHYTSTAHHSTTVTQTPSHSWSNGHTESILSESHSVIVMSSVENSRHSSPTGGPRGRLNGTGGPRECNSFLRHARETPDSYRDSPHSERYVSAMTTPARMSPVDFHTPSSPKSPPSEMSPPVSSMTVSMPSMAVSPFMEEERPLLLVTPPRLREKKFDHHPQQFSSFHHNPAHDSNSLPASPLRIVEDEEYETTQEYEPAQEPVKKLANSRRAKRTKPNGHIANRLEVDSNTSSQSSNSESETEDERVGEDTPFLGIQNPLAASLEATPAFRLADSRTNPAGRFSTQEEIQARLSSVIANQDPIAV

SMILES	composite z-score [1]	composite z-score [2]	composite z-score [3]	composite z-score [4]	composite z-score [5]	composite z-score [6]	composite z-score [7]	z-score [8]	composite z-score [9]	composite z-score [10]
CC(C)(C)N1CC=CC23O[C@@H]4C=CCCOC(=O)C4[C@H]2C(=O)N(CCCCCCO)[C@@H]3C1=O (stereo not given in full)	-0.0477	-1.39	-0.0628	0.0493	-0.615	1.36	1.56	0.908 (inactive)	-0.0273	-0.236
COc1ccc([Si](C)(C)[C@H]2[C@H](CCO)O[C@@]3(C(=O)N(Cc4cccc(N5C(=O)c6ccccc6Oc6ccccc65)c4)c4ccccc43)[C@@H]2C)cc1	0.115	-0.672	-0.0645	0.462	0.139	0.962	1.02	-1.19 (inactive)	-0.278	-0.132
C=CCC(OC(C)=O)[C@@H]1[C@@H](N(Cc2cccc3ccccc23)C(=O)Cc2ccc(OC)cc2)c2cc(OCCCO)ccc2N1C(=O)c1ccc2ccccc2c1 (stereo not given in full)	0.175	0.737	-0.052	0.113	-0.451	-0.0627	-0.805	-1.75 (inactive)	0.0737	-0.337
CC[C@@H]1C=C(C(=O)O)[C@H](c2ccc(OC)cc2)N1S(=O)(=O)c1ccc(C)cc1	0.0675	-0.194	-0.128	-0.0542	0.0174	0.993	1.28	0.267 (inactive)	0.233	-0.0994
CCCC=C(CCC)[C@@H](NC(=O)c1ccc(C(F)(F)F)cc1)c1ccc(C(F)(F)F)cc1	0.625	0.629	0.171	0.669	1.57	1.82	0.588	-4.76 (inactive)	1.04	-0.0965
O=C1NC(=O)C2C1C=CC(C(O)c1ccc(B(O)O)cc1)N2Nc1ccc(Cl)cc1Cl (stereo not given)	-0.144	-0.397	-0.0095	0.454	1.11	1.16	0.955	0.402 (inactive)	0.514	-0.0645
COc1ccc([Si](C)(C)[C@@H]2[C@@H](CC(=O)N3Cc4ccccc4C[C@H]3CO)O[C@]3(C(=O)N(Cc4cccc(N5CCOC5=O)c4)c4ccccc43)[C@H]2C)cc1	-0.38	0.671	-0.0264	0.147	0.331	0.309	0.876	-1.64 (inactive)	0.0495	-0.0618
O=C1O[C@@H](c2ccccc2)[C@@H](c2ccccc2)N2[C@@H](c3ccc(OCCO)cc3)[C@]3(C(=O)Nc4ccc(C#CCCO)cc43)[C@@H](C(=O)O)[C@H]12	1.47	0.431	0.213	0.749	0.882	1.46	1.24	-1.75 (inactive)	1.9	0.102
COc1ccc(C#Cc2ccc3c(c2)[C@]2(C(=O)N3)[C@H](C(=O)O)[C@H]3C(=O)O[C@H](c4ccccc4)[C@H](c4ccccc4)N3[C@@H]2c2ccccc2OCCO)cc1	-1.04	0.485	-0.095	0.991	1.26	0.566	1.07	0.205 (inactive)	-0.515	-0.583
CC(C)N1C(=O)c2ccccc2[C@@H](C(=O)NCC(F)(F)F)[C@@H]1c1ccc(CO)cc1	0.277	-1.16	-0.133	-0.0347	-1.07	0.156	1.21	0.0294 (inactive)	-0.0934	-0.169
CC=CC(O)C1C=CC2C(=O)NC(=O)C2N1Nc1ccc(Cl)cc1Cl (stereo not given)	0.389	0.453	-0.0074	0.647	0.662	1.01	0.669	0.035 (inactive)	0.114	-0.0645
C=CCOC(=O)[C@H]1[C@@H]2C(=O)O[C@@H](c3ccccc3)[C@@H](c3ccccc3)N2[C@@H](c2ccc(OCCOC(=O)[C@H]3C[C@H]4C(=O)N[C@@H](CC(C)C)C(=O)N4[C@H]3c3ccc(O)cc3)cc2)[C@]12C(=O)Nc1ccccc12	-0.109	1.34	-0.079	0.868	1.46	1.45	1.43	-0.0648 (inactive)	0.174	0.213
Cc1ccc(F)cc1S(=O)(=O)N[C@H]1CCN(Cc2ccc(OC(C)C)cc2)C1	-0.347	0.325	-0.201	-0.0293	-0.563	-0.0273	0.629	-1.84 (inactive)	0.101	-0.132
OCCCC1=CC(c2ccc(CN3CCCC3)cc2)N(Cc2cccc(OC(F)(F)F)c2)CC1 (stereo not given)	0.373	0.134	-0.0853	0.0263	-0.546	0.0603	0.0735	0.372 (inactive)	-0.176	-0.236
COc1ccc([Si](C)(C)[C@@H]2[C@@H](CC(=O)N3CCC[C@H]3CO)O[C@]3(C(=O)N(Cc4ccc(N5CCOC5=O)cc4)c4ccccc43)[C@H]2C)cc1	-0.29	0.59	-0.155	-0.0087	0.01	0.717	1.01	-2.49 (inactive)	0.138	-0.0994
O=C1C2C=CC(C(O)C3CCCCC3)N(n3cnnc3)C2C(=O)N1Cc1ccccc1 (stereo not given)	-0.0187	0.396	0.0498	0.792	0.884	1.07	1.3	1.11 (inactive)	1.47	-0.299
C=CCOC(=O)[C@@H]1[C@H]2C(=O)O[C@H](c3ccccc3)[C@H](c3ccccc3)N2[C@H](c2ccc(OCCOC(=O)[C@H]3C[C@H]4C(=O)N5CCC[C@H]5C(=O)N4[C@H]3c3cccc(OCCO)c3)cc2)[C@@]12C(=O)Nc1ccc(I)cc12	-0.0333	0.546	-0.0538	0.441	0.596	0.499	1.2	1.67 (inactive)	0.182	-0.0767
CCOC(=O)C1=C[C@@H](C(C)(C)C)N(S(=O)(=O)c2ccc(C)cc2)[C@H]1c1ccc(C#N)cc1	0.116	0.255	-0.0181	0.707	1.35	1.32	1.22	-0.793 (inactive)	0.313	0.144
C=CC[C@]1(C(=O)NCC(O)CO)COC(c2ccc(OCCCO)cc2)=N1 (stereo not given in full)	1.3	1.29	0.0163	-0.0216	-0.888	0.0498	0.99	1.14 (inactive)	0.0371	-0.141
COc1cc(CO)cc(I)c1O[C@H]1C=C(C(=O)NCCO)C[C@@H](NC2CCCCCC2)[C@@H]1O	-0.606	0.174	-0.0114	0.998	0.618	-0.0274	0.716	0.999 (inactive)	-0.0564	-0.0994
C=C(CCCC)/C(=C/C[C@H](OC(=O)c1ccncc1)c1ccc(OCCO)cc1)c1cnc2ccccc2c1	0.102	1.23	-0.121	0.322	1.12	1.33	1.23	-0.791 (inactive)	0.402	-0.124
Cc1ccccc1C(O)C1C=CC2C(=O)N(c3ccccc3)C(=O)C2N1Nc1ccccc1 (stereo not given)	0.457	0.573	0.133	1.15	1.61	2.18	1.31	-1.78 (inactive)	1.06	0.0741
C=CCC(OC(C)=O)[C@@H]1[C@@H](N(Cc2ccc(-c3cccc(C(F)(F)F)c3)o2)C(=O)c2ccc(-c3ccccc3)cc2)c2cc(OCCCO)ccc2N1C(=O)c1ccc2ccccc2c1 (stereo not given in full)	-0.071	-0.651	-0.105	-0.117	0.311	-0.0973	-0.373	-0.274 (inactive)	0.543	-0.0618
C=CCNC(=O)[C@@H]1[C@H]2C(=O)O[C@H](c3ccccc3)[C@H](c3ccccc3)N2[C@H](c2ccc(OCCO)cc2)[C@@]12C(=O)Nc1ccc(C#CC3(O)CCCCCC3)cc12	0.0068	0.927	-0.0765	0.592	1.21	1.29	1.29	0.803 (inactive)	0.551	-0.0994
COC(=O)[C@@]1(Cc2ccc(F)cc2)[C@H]2c3cc(C(=O)N(C)C)n(C)c3C[C@H]2CN1C(=O)c1ccccc1	-0.187	-0.609	0.0364	1.08	1.58	1.12	1.16	0.736 (inactive)	0.229	0.0677
O=C1O[C@H](c2ccccc2)[C@H](c2ccccc2)N2[C@H]1[C@@H](C(=O)N1CCN(c3ncccn3)CC1)[C@]1(C(=O)Nc3ccc(C#CCCO)cc31)[C@H]2c1ccc(O)cc1	-0.153	-0.162	0.0033	0.597	1.01	1.71	0.979	1.34 (inactive)	0.0354	0.0373
O=C(NC1CC1)[C@@H]1c2ccccc2C(=O)N(CC23CC4CC(CC(C4)C2)C3)[C@H]1c1ccc(CO)cc1	-0.314	0.179	0.0319	0.581	1.44	0.264	1.29	-3.56 (inactive)	0.556	-0.0645
O=C(NCC(O)CO)C1N=C(c2ccc(OCCCO)cc2)N(c2ccccc2)O1 (stereo not given)	-0.279	0.657	0.0073	0.643	0.575	-0.168	0.462	3.24 (inactive)	-0.282	0.136
